# A selection: hits, their analogues and other compounds. The true share with any hit is near 21%.
# Pf growth 48h = inhibits P. falciparum growth in the first generation, 48 h; 310,000 compounds, 5.9% hits; P. falciparum luciferase growth in erythrocytes, 48 h; Potency, µM (top dose mostly 28.7 µM), for inactives: at the top dose activity change, negative = inhibition, usual class: inhibitors; also: potency is read from the fitted curve at half-maximal effect; % is scaled to controls: 0 for no effect and ±100 for the full control effect
#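 Erythrocytes infected with P. falciparum carrying an integrated firefly luciferase reporter (2% hematocrit, 0.1% parasitemia final) were exposed to compounds in RPMI 1640 with 0.5% Albumax at 37 C, 5% CO2. Growth inhibition was scored as reduced luminescence.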
# Shiga toxin inh = inhibitors of Shiga toxin in Vero cells | Vero cells, Shiga toxin protein synthesis inhibition reporter | inhibition, % at 38.7 µM | 290,000 compounds, 9.2% hits; in the data active = inhibition mostly above about 28%, no sharp cut-off; inactive = mostly below about 43%; also: 0% is about no effect
# Cycloheximide cs = counter-screen hit for Shiga toxin inhibitors, cycloheximide; cell reporter, cycloheximide protein synthesis inhibition counterscreen; max response, %; 300,000 compounds, 12% hits; AID 2314; in the data active = max response mostly above about 13%, no sharp cut-off; inactive = mostly below about 14%; also: read at 38.3 µM for the half of the compounds with a filed dose; 0% is about no effect
# Pf growth 96h = P. falciparum growth inhibition at 96 hour, primary screen for plastid delayed-death inhibitors; P. falciparum luciferase reporter growth, 96 h; Potency, µM (series often up to 28.7 µM), without a hit: at the top dose activity change, negative = inhibition, actives largely listed as inhibitors; 320,000 compounds, 6.9% hits; AID 504834; also: potency is read from the fitted curve at half-maximal effect; % is scaled to controls: 0 for no effect and ±100 for the full control effect
#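 Luminescence readout: decreased luciferase signal marks inhibited growth of reporter-expressing P. falciparum in infected red cells (2% hematocrit, 0.05% parasitemia final), exposed to compound two generations (96 h, 37 C, 5% CO2).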
# Numbers without * were called inactive; u = inconclusive; x = no result given; [ ] = dose if it differs, or a comment. Unless noted, calls follow the shape of the dose curve; as a rule, active = well fitted inhibition curve with a large enough effect; inconclusive = small, poorly fitted or top-dose-only effect, or another doubt; inactive = no such curve, though single readings can be large or run the other way.
SMILES,Pf growth 48h,Shiga toxin inh,Cycloheximide cs,Pf growth 96h
CN1CCN(c2ccc(S(=O)(=O)N3CCCCC3)cc2NC(=O)CCc2ccccc2)CC1,9.28µM*,x,x,u
CCCOc1ccc(N2C(=O)CC(N(Cc3ccc(OC)cc3)C(=S)Nc3ccccc3)C2=O)cc1 (stereo not drawn),u,30.3,25.3*,u
Cc1ccc(CNS(=O)(=O)c2c(C(=O)N3CCCCC3)c(C)n(C)c2C)o1,8.5%,2.8,-4.0,u
COc1cccc(C=Nc2cc(C)cc(C)c2)c1O,-13.1%,-9.3,-2.6,7.8%
CCCOc1ccc(NC(=O)CC2C(=O)N(C)C(=S)N2Cc2cccs2)cc1 (stereo not drawn),11.7µM*,8.1,6.7,u
CCOC(=O)c1nn(-c2ccc(Cl)cc2C)ccc1=O,-1.0%,-8.6,-2.8,-7.8%
O=[N+]([O-])c1c(Cl)cccc1-c1c[nH]cc1Cl,-10.6%,x,x,-5.1%
C=CCN(Cc1nc(-c2ccccc2)no1)C(=O)c1ccc2c(c1)OCO2,11.9%,-13.0,-1.7,-3.0%
COc1cc(NC(=O)C2CCCN(c3ncnc4c3nc3n4CCCCC3)C2)cc(OC)c1OC (stereo not drawn),u,1.5,-3.2,13.1µM*
COc1ccc(S(=O)(=O)N2CCN(c3ccccc3)CC2)cc1C(=O)N1CCCC1,u,-3.6,-3.4,4.9%
Nc1ccc(C(=O)Nc2cccc(N)c2)cc1,71.9%,76.9*,19.8*,85.0%
CSc1nc(O)c(N=Nc2ccc(F)cc2F)c(=O)[nH]1,21.8%,53.8*,29.6*,3.0%
N#Cc1ccc(Cl)cc1NC(=O)CSc1nc2nc(-c3cccs3)cc(C(F)(F)F)c2c(=O)[nH]1,29.5%,-2.6,-0.7,38.3%
O=C(Cc1ccccc1)NCC(=O)N1CCCCCC1,x,22.9,18.8*,u
C=CCSc1n[nH]c(-c2ccc(OCCC)cc2)n1,-28.3%,125.0*,50.0*,-2.1%
CC(NC(=O)COC(=O)c1ccco1)C12CC3CC(CC(C3)C1)C2 (stereo not drawn),x,-4.2,-9.8,x
CCCC(C)NNC(=O)c1cc2ccccc2[nH]1 (stereo not drawn),59.1%,20.4,-2.1,24.7%
O=C(c1cnn(-c2nc3ccccc3s2)c1)c1ccccc1O,89.0%,47.3*,30.5*,u
O=C(CCc1ccccc1)Nc1ccc(S(=O)(=O)N2CCCC2)cc1,u,-1.1,-1.9,8.28µM*
O=C1OC(/C(=C\Nc2cc(Cl)ccc2O)[N+](=O)[O-])c2ccccc21 (stereo not drawn),10.4µM*,15.0,4.6,u
COc1cc(/C=C2\C(=N)N3N=C(N4CCOCC4)SC3=NC2=O)ccc1OC(=O)c1ccccc1,-2.5%,5.1,4.3,u
CCOc1ccc(S(=O)(=O)N2CCN(C(=O)C3CSC4(C)CCC(=O)N34)CC2)cc1 (stereo not drawn),-28.0%,x,x,u
Cc1cc(Nc2ccc(Cl)cc2)nc(NCc2ccccc2)n1,0.928µM*,-2.3,-6.1,0.522µM*
COc1ccc(NC(=S)Nc2cc(C)[nH]n2)cc1Cl,53.1%,89.9*,45.0*,116.0%
CCCn1c(-c2cccc(F)c2)nc2c1c(=O)[nH]c(=O)n2Cc1ccccc1,-4.0%,18.1,-1.4,-29.2%
SMILES,Pf growth 48h,Shiga toxin inh,Cycloheximide cs,Pf growth 96h
COc1ccc(-c2cc(=NCCCCCC(=O)O)c3cc(C)ccc3o2)cc1,5.0%,5.4,11.6,u
COc1ccc(O)c(CN2CCC(n3nccc3NC(=O)c3ccccc3Cl)CC2)c1,u,-8.0,6.9,-21.7%
NC(=O)c1ccc(NC(=O)CN2CCN(c3ccccc3)CC2)cc1,2.7%,x,-2.6,u
O=C(Nc1ccccc1C(F)(F)F)N1CCCCCC1,33.9%,34.7*,9.6*,u
O=C(NC(=S)N(CCCCO)C1CCCCC1)c1sc2ccccc2c1Cl,u,-7.6,1.4,u
COc1cc(/C=C2\SC(=S)N(CCC(=O)Nc3ccc(O)cc3)C2=O)cc(OC)c1OC,-13.9%,-5.6,1.1,u
CC[n+]1c(/C=C/Nc2ccccc2)oc2ccccc21,u,-11.8,-4.6,u
O=C1CCCN1c1ccc(CNS(=O)(=O)c2ccc(F)cc2)cc1,24.0%,24.0,13.6*,x
CC(C)n1c(O)c(N=NC(=O)Cc2csc(N3CCOCC3)n2)c2ccccc21,13.1µM*,19.0,-3.1,u
Cn1c(-n2c(CCCN3C(=O)c4ccccc4C3=O)nc3ccccc3c2=O)nc2ccccc21,-3.3%,32.1,-3.6,8.3%
CN1CCc2nc3sc(C#N)c(N)c3c(-c3cccs3)c2C1,13.1µM*,-20.9,0.6,x
COc1ccccc1/C=C/c1ccc2cccc(O)c2n1,-10.6%,82.3*,40.1*,35.3%
Oc1ccc(C2=NN(c3ccccc3)C(c3ccc(F)cc3)C2)cc1 (stereo not drawn),9.28µM*,29.1,9.2,u
CCOc1cc(/C=N/Nc2nc(=O)[nH]nc2C)ccc1O,2.33µM*,71.1*,42.8*,17.3%
COc1ccc(NC(=O)c2nc[nH]c2C(=O)NCCCCCNC(=O)OC(C)(C)C)cc1,3.2%,x,x,31.1%
CCCN(CC(=O)Nc1cc(Cl)cc(Cl)c1)CC(=O)Nc1ccc(F)c(F)c1F,u,-8.0,0.3,9.28µM*
O=C(CN(C(=O)c1csnn1)c1cccc(Cl)c1)NCCc1ccccc1,19.5%,-5.2,-2.1,24.9%
CCN(CC)CCNC(=O)c1ccc(NC(=O)c2cccc(S(=O)(=O)N3c4ccccc4CC3C)c2)cc1 (stereo not drawn),15.8%,-22.3,-2.0,-25.1%
Cc1nnc(SCC(=O)NC2CCCCCC2)n1C(C)C,-9.7%,-5.5,-1.8,u
Oc1csc(Cc2nc(-c3ccc(-c4ccccc4)cc3)cs2)n1,60.9%,53.0*,26.9*,4.5%
COc1ccccc1C(O)(C(=O)NNc1ccccc1C)c1ccccc1OC,u,-4.8,3.8,6.57µM*
CCCCn1c(C)c(C(=O)OCC)c2c(CN3CCOCC3)c(O)ccc21,u,-3.2,-4.3,x
CC(NC(=O)Nc1ccc(Br)cc1)C(C)(C)C (stereo not drawn),u,79.7*,27.0*,u
COc1ccccc1-n1c(/C=C/c2ccc(O)cc2)nc2ccccc2c1=O,13.1µM*,15.5,6.7,-6.8%
C=C(c1ccccc1C)[n+]1ccccc1,4.65µM*,x,-2.9,1.65µM*
O=C(/C=N/NC(=O)c1ccc(Cl)cc1Cl)c1ccccc1,19.8%,72.0*,30.4*,27.5%
CCOC(=O)Nc1ccc2c(c1)nc(CN1CCCCC1)n2C,0.7%,31.0,23.4*,4.8%
O=C(NCc1ccccc1)C1CCC(=O)N(CCCN2CCCC2=O)C1 (stereo not drawn),24.4%,13.4,-1.9,59.3%
COC(=O)c1nnn(-c2nonc2N)c1CSc1nc2ccccc2o1,-17.8%,-6.6,-0.9,0.5%
COc1ccc(Nc2ncnc3ccccc23)c(OC)c1,63.8%,13.3,8.2,-14.9%

# High-throughput results (PubChem)
